Assay results taken from PubChem BioAssay AID1729 (National Center for Advancing Translational Sciences (NCATS), 2009).
Records with an inconclusive call do not appear. Unmarked numbers belong to inactive results. Active and inactive are the calls of the source. Calls follow the shape of the dose curve; as a rule, active = well fitted curve in the direction sought with a large enough effect; inconclusive = small, poorly fitted or top-dose-only effect, or effect the other way, or another doubt; inactive = no such curve, though single readings can be large or run the other way.

Target: Epidermal growth factor receptor (Homo sapiens) (UniProt P00533)
Sequence (P00533 whole entry T790M, looked up): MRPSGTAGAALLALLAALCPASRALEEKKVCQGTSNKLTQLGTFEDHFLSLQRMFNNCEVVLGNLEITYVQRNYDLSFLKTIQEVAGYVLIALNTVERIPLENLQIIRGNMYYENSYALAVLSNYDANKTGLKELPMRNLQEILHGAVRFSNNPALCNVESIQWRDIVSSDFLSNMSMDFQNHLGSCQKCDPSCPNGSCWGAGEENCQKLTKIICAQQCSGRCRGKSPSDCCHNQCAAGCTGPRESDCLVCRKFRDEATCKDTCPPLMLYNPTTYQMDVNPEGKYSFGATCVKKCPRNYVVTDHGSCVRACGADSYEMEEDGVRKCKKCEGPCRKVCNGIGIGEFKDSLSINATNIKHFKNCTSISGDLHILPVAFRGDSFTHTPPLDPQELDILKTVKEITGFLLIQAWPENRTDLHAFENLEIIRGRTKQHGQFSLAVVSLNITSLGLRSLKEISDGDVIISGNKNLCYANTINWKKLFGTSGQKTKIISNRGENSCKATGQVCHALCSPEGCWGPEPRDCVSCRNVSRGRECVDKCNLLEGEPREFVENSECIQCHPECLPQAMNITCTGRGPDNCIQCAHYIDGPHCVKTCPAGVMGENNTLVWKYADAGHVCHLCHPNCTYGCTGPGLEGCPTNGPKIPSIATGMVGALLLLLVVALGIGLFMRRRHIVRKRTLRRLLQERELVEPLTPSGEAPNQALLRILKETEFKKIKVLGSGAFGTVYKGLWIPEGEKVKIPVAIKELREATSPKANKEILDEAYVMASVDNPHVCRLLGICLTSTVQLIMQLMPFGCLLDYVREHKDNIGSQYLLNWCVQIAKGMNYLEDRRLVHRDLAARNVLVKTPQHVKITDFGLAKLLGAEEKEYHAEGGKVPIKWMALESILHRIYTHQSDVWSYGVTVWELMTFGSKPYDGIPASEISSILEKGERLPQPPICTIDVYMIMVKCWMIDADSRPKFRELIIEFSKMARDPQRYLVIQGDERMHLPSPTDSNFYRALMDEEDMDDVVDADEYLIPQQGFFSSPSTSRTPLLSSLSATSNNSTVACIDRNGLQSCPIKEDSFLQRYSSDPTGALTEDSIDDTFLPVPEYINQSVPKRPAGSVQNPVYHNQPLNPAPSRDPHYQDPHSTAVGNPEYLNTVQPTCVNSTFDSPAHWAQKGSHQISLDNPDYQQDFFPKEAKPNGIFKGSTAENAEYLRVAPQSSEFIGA
Assay: Assay for Inhibitors of the ERK Signaling Pathway using a Homogeneous Screening Assay: EGFR T790M Kinase Inhibition
Conditions: EGFR T790M kinase biochemical inhibition assay; series mostly up to 21.9 µM; activity change, negative = inhibition: at the top concentration
From the text: qHTS Assay for Inhibitors of the ERK Signaling Pathway using a Homogeneous Screening Assay
NIH Chemical Genomics Center [NCGC]
NIH Molecular Libraries Screening Centers Network [MLSCN]
Assay Submitter (PI): Dr. Wei Zheng, NCGC/NIH
The Ras/extracellular-signal-regulated kinase (ERK) mitogen activated protein (MAP) kinase signaling pathway (ERK1/2 cascade) plays is a key role in transmitting signals from the cell surface to the nucleus (Nishida and Gotoh 1993; Chang and Karin, 2001). The cascade is initiated by the small G-protein Ras, which recruits Raf […], where activation occurs. Alternatively, this pathway can be activated by elevating intracellular cAMP.
Activation of the ERK pathway is essential in increased cell division and cell survival. Sustained and constitutive activation of the ERK pathway, however, has been linked to uncontrolled cell proliferation, increased cell survival, and tumor progression. Thus, the ERK has been as an attractive target for cancer chemotherapy in the past few years (Sebolt-Leopold and Herrera, 2004). Given its physiological and pathological importance, assessment of ERK phosphorylation has been broadly performed in both basic research and drug discovery. Most assays for the measurement of ERK phosphorylation use the antibody-based detection methods, such as western blot and ELISA. These assays require multiple reagent additions with cell wash steps and are not suitable for high-throughput screening.
The current cell-based ERK phosphorylation assay was performed using AlphaScreen platform. AlphaScreen is a two bead-based proximity-dependent chemical energy transfer luminescent assay platform. The assay reagents (ERK SureFire(TM) kit) were supplied from TGR BioSciences (Australia). In the presence of specific antibodies, phosphorylated ERK will bring "donor" and "acceptor" beads to a proximity range (<200 nm), and subsequently lead a chemical luminescent reaction upon exciting donor beads with 680 nm laser. To validate pathway hits from the cell-based assay, enzyme assays consisting of EGFR tyrosine kinase, Raf and MEK were used as a means of deciphering the enzymes of target for the prioritized group of compounds derived from the HEK-293 cell based assay. The compounds were tested against significant members of the ERK signaling pathway EGFR and EGFR mutants (EGFR L858R, EGFR T790M, and EGFR L858R T790M). In order to establish the specificity of the prioritized compounds for EGFR and EGFR mutants, the compounds were also assayed against other important ERK signaling pathway enzymes, c-RAF and MEK-1.
NCGC Assay Protocol Summary:
The HTRF kinase assay (components supplied as kit by Cisbio) was chosen for the EGFR and EGFR mutant enzyme assays that applied the time resolved fluorescence resonance energy transfer (TR-FRET) principle. A peptide substrate is labeled with a biotin that can bind to XL665 labeled streptavidin and the anti-phosphoresidue antibody is labeled with Eu+. Upon phosphorylation of the substrate, the antibody binds to phosphorylated substrate that enables TR-FRET detection in homogenous assay format.
An HTRF Kinease TK assay kit (Cisbio, Bedford, MA) was used to develop the EGFR and EGFR mutant assays (Harbert et al., 2008. Harbert C, Marshall J, Soh S, Steger K. Development of a HTRF Kinase Assay for Determination of Syk Activity. Current Chemical Genomics. 1: 20-26. 2008). EGFR and EGFR mutants were obtained from Invitrogen. The assay buffer was composed of 50 mM HEPES (pH 7.0), 5 mM MgCl2, 5mM DTT, 0.1 % NaN3, 0.1 % BSA and 0.1 mM orthovanadate.
The HTRF assays were preformed according to the HTRF Kinease TK kit. Optimization for each enzyme was preformed in 384 well format (data not included). All reagents were dispensed into 1536 well plates.
(1) Enzyme, […] EGFR at 3 nM final
(2) Compound, 22 nl, Library Compounds in 0.128 to 10 mM titration series or control
(3) Reagent, 1.5 ul 10 uM ATP and 0.25 uM substrate final
(4) Incubation for 30 min, Ambient conditions
[…]

In the case of Cc1ccc2nc(=O)c(NNc3ccccc3)cnc2c1, the Potency is reported as 355 nM (active).
In the case of N#C/C(=C(/N)Sc1ccc(N)cc1)c1ccccc1C(F)(F)F, the Potency is reported as “inactive”.
With Cc1nc2ccccc2nc(=O)c1NNc1ccccc1 the Potency was 316 nM (active).

Going from Cc1ccc(NNc2c(C)nc3ccccc3nc2=O)cc1 to Cn1nc(-c2ccc(Cl)cc2)nc2c(=O)n(C)c(=O)nc1-2, the “activity change, negative = inhibition” value rises from -13.2% to 4.21%.

First: COc1ccc(C(=O)c2ccc(Cl)c([N+](=O)[O-])c2)cc1
Second: O=C(Nc1nc(-c2ccccc2)cs1)c1ccc(N2CCOCC2)c([N+](=O)[O-])c1
The “activity change, negative = inhibition” value of the first is lower: -4.67% for the first, -3.77% for the second.

Going from CS(=O)(=O)CCNCc1nc(-c2ccc3ncnc(Nc4ccc(OCc5cccc(F)c5)c(Cl)c4)c3c2)cs1 to Fc1ccc(Nc2ncnc3sc4c(c23)CCC4)cc1F, the “activity change, negative = inhibition” value rises from -6.15% to -2.3%.

Compared with Cn1c(=O)[nH]c2nnc(-c3ccc(Cl)c(Cl)c3)nc2c1=O, CCn1c(=O)c2[nH]c(-c3ccccc3)nc2n(CC)c1=O is lower in “activity change, negative = inhibition” value: 2.61% for the first, -2.65% for the second.

With CCN(CC)CCC(=O)Nc1cccc2c1C(=O)c1ccccc1C2=O the “activity change, negative = inhibition” value was -1.03%.
